# Measurements: PubChem BioAssay (EPA / NIEHS)
# Values joined by “and” are separate entries in the source; they are usually repeats but may differ in a detail not shown here. Equal values may be shown once. Results filed as inconclusive are left out. Active and inactive are the calls of the source. Rule for the calls: active = hit-call score of the fitted dose curve at least 0.9, where 1 is the maximum; inconclusive = response in the unintended direction; inactive = score below 0.9.
# Key:
# [1] = molecular target: rabbit Imidazoline 2 Central (I2C), CKB (gene 100009085) (UniProt P00567); experiment: NVS_ENZ_rabI2C: NovaScreen (NVS) Enzymatic Assay for rabbit Imidazoline 2 Central (I2C) (AID 2283228)
# rabbit Imidazoline 2 Central (I2C), CKB (gene 100009085), sequence (P00567 whole entry, looked up): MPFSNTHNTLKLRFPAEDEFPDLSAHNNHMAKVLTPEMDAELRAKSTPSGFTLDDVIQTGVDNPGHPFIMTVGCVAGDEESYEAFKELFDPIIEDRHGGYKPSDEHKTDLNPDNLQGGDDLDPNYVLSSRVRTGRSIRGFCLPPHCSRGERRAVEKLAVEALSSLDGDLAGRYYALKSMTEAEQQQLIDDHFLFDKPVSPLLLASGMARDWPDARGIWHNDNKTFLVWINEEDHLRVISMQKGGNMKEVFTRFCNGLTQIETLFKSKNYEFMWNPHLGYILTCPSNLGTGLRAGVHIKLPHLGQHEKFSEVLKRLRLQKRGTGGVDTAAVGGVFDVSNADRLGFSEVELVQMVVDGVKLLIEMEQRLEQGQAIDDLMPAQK
# Procedure, shortened: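 Rabbit brain membranes, cell-free; readout by filter-based scintillation counting 1.5 hours after dosing, loss of signal vs DMSO. Initial duplicate test at 25 uM, then concentration-response with 50 uM top concentration.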
# [2] = molecular target: human Sirtuin 2 (SIRT2), SIRT2 (gene 22933) (UniProt Q8IXJ6); experiment: NVS_ENZ_hSIRT2: NovaScreen (NVS) Enzymatic Assay for human Sirtuin 2 (SIRT2) (AID 2283217)
# human Sirtuin 2 (SIRT2), SIRT2 (gene 22933), sequence (Q8IXJ6 whole entry, looked up): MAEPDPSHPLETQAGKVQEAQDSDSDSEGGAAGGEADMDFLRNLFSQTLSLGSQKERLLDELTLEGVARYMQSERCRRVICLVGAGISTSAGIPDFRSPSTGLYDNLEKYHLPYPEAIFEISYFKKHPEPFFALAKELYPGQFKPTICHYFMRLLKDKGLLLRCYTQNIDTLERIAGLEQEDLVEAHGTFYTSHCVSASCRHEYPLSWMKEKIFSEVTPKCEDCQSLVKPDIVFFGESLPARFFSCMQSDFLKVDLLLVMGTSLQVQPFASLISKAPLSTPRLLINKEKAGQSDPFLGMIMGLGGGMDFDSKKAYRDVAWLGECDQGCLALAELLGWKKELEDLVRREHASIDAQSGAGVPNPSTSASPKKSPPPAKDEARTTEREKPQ
# Procedure, shortened: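 Cell-free recombinant human SIRT2, fluorescent substrate with product separated by electrophoretic mobility shift, 1 hr. Screened in duplicate at 25 uM; hits rerun singly in concentration-response up to 50 uM, relative to DMSO.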
# [3] = molecular target: human Sirtuin 3 (SIRT3), SIRT3 (gene 23410) (UniProt Q9NTG7); experiment: NVS_ENZ_hSIRT3: NovaScreen (NVS) Enzymatic Assay for human Sirtuin 3 (SIRT3) (AID 2283222)
# Procedure, shortened: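 Cell-free enzyme assay with recombinant protein and fluorescent substrate, product separated by electrophoretic mobility shift; read 1 hour after dosing. Screened in duplicate at 25 uM, then singleton concentration-response up to 50 uM; loss of signal versus DMSO.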
# [4] = molecular target: rat Constitutive Nitric Oxide Synthase (CNOS), Nos1 (gene 24598) (UniProt P29476); experiment: NVS_ENZ_rCNOS: NovaScreen (NVS) Enzymatic Assay for rat Constitutive Nitric Oxide Synthase (CNOS) (AID 2283236)
# Procedure, shortened: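 Enzyme activity in rat brain membrane preparation, read 1 h after dosing by filter-based radiometric scintillation counting. Primary screen in duplicate at 25 uM; actives (e.g., ≥30% inhibition) then run in concentration-response up to 50 uM.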
# [5] = molecular target: sheep Cyclooxygenase-2 (Cox2), PTGS2 (gene 443460) (UniProt P79208); experiment: NVS_ENZ_oCOX2: NovaScreen (NVS) Enzymatic Assay for sheep Cyclooxygenase-2 (Cox2) (AID 2283231)
# Procedure, shortened: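 Colorimetric absorbance read-out of COX activity, taken 0.66 hour post-dosing, using native protein from sheep placenta. Single-concentration duplicate screen (25 uM), then singleton concentration-response up to 50 uM for actives.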
# [6] = molecular target: sheep Cyclooxygenase-1 (Cox1), PTGS1 (gene 443551) (UniProt P05979); experiment: NVS_ENZ_oCOX1: NovaScreen (NVS) Enzymatic Assay for sheep Cyclooxygenase-1 (Cox1) (AID 2283239);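 note: actives reduce cyclooxygenase activity so potencies are for inhibitors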
# Procedure, shortened: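 Ovine seminal vesicle extract; absorbance (colorimetric) enzyme read-out at 0.66 h post-dose. Primary: single conc 25 uM, duplicate. Follow-up: concentration series on actives. Activity = signal loss vs DMSO baseline.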
# [7] = molecular target: human Tropomyosin Receptor Kinase A (TRKA), NTRK1 (gene 4914) (UniProt P04629); experiment: NVS_ENZ_hTrkA: NovaScreen (NVS) Enzymatic Assay for human Tropomyosin Receptor Kinase A (TRKA) (AID 2283224)
# human Tropomyosin Receptor Kinase A (TRKA), NTRK1 (gene 4914), sequence (P04629 whole entry, looked up): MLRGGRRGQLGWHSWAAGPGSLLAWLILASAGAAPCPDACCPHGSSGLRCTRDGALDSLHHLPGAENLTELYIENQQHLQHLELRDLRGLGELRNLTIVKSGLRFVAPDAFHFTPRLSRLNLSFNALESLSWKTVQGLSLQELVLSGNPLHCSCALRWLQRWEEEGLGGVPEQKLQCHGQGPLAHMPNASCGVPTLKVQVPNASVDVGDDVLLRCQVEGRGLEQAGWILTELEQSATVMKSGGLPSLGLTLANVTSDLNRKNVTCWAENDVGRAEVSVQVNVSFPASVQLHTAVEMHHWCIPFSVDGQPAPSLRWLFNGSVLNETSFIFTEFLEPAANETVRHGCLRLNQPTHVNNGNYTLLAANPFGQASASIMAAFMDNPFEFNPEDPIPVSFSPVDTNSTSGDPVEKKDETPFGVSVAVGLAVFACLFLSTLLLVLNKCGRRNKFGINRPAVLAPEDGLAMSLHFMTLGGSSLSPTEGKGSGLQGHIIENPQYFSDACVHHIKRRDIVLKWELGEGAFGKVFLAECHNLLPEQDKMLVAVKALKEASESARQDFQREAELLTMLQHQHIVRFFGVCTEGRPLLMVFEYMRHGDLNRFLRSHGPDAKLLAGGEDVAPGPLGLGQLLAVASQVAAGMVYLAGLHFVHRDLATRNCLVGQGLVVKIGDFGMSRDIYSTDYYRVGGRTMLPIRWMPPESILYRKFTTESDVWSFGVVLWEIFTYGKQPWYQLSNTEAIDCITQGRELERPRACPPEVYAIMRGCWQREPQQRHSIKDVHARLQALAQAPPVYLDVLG
# Procedure, shortened: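 Recombinant human TrkA activity read after 1 h by fluorescence with electrophoretic mobility shift separating substrate and product. Primary screen in duplicate at 25 uM; actives were rerun in concentration-response up to 50 uM. Loss of signal versus DMSO.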
# [8] = molecular target: human Raf-1 Proto-Oncogene, serine/threonine Kinase (RAF1), RAF1 (gene 5894) (UniProt P04049); experiment: NVS_ENZ_hRAF1: NovaScreen (NVS) Enzymatic Assay for human Raf-1 Proto-Oncogene, serine/threonine Kinase (RAF1) (AID 2283216)
# human Raf-1 Proto-Oncogene, serine/threonine Kinase (RAF1), RAF1 (gene 5894), sequence (P04049 whole entry, looked up): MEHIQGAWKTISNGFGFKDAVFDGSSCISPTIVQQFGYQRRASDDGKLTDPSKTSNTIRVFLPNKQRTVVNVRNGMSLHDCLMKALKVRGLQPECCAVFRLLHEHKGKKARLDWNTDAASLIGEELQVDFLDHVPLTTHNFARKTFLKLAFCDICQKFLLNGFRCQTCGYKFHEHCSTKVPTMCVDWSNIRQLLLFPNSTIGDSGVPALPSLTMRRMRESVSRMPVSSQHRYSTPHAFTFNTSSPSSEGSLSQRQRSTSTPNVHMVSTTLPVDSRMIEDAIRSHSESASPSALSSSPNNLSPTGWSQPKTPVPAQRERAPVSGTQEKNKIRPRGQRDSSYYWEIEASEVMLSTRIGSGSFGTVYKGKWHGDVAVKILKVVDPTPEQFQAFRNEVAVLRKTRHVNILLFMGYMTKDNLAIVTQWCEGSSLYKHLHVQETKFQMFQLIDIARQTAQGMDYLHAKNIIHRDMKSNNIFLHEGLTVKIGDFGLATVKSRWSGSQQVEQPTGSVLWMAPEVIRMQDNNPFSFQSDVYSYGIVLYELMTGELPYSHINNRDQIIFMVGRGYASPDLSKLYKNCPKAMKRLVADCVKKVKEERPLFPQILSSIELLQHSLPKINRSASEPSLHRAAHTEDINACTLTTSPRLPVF
# Procedure, shortened: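 Cell-free recombinant kinase with specific fluorescent substrate, product separated by electrophoretic mobility shift; read 1 h after dosing. Primary screen at 25 uM in duplicate; hits then run in concentration-response up to 50 uM, fitted as loss of signal versus DMSO.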
# [9] = molecular target: rat Acetylcholinesterase (AChE), Ache (gene 83817) (UniProt P37136); experiment: NVS_ENZ_rAChE: NovaScreen (NVS) Enzymatic Assay for rat Acetylcholinesterase (AChE) (AID 2283233)
# Procedure, shortened: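 Rat brain membrane acetylcholinesterase activity measured colorimetrically 0.33 h after compound addition, loss of signal relative to DMSO. Primary screen in duplicate at 25 uM; actives re-run as concentration-response with 50 uM top concentration.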
# [10] = molecular target: human Vascular Endothelial Growth Factor Receptor 1 (VEGFR1), FLT1 (gene 2321) (UniProt P17948); experiment: NVS_ENZ_hVEGFR1: NovaScreen (NVS) Enzymatic Assay for human Vascular Endothelial Growth Factor Receptor 1 (VEGFR1) (AID 2283226)
# human Vascular Endothelial Growth Factor Receptor 1 (VEGFR1), FLT1 (gene 2321), sequence (P17948 whole entry, looked up): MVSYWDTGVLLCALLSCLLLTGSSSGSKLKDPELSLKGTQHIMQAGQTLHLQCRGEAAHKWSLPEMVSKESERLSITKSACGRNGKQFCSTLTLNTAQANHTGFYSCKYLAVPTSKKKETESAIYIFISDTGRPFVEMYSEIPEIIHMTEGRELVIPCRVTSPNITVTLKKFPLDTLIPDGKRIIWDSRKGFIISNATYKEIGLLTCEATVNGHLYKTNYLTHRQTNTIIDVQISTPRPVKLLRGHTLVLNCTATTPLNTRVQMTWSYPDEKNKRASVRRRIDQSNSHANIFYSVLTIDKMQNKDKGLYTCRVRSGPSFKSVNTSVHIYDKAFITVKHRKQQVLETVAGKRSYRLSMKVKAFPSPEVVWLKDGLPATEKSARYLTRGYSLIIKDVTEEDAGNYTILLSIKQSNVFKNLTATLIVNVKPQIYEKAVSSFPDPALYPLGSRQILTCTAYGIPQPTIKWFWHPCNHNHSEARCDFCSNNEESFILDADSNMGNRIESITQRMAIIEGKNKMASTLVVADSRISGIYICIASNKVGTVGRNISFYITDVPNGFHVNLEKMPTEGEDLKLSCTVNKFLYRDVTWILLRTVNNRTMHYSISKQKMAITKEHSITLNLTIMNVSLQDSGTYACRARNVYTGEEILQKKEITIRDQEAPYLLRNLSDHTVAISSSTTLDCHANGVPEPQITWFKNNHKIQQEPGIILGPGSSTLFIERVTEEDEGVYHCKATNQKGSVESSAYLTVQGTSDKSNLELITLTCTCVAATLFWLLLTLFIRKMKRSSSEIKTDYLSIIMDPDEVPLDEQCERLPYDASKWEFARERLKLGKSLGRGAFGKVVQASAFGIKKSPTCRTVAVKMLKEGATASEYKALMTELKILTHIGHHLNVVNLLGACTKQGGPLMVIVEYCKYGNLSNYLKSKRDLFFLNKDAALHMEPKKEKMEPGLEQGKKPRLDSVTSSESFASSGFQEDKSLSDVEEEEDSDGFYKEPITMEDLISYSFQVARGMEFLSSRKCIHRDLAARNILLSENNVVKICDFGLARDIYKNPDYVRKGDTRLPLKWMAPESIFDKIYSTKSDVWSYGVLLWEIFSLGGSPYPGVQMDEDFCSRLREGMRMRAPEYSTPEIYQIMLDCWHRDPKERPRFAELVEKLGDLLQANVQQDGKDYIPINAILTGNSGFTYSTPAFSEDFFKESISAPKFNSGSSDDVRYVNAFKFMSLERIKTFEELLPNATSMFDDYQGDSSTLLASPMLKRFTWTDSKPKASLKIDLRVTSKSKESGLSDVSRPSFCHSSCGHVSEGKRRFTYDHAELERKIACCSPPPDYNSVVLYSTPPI
# Procedure, shortened: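 Cell-free assay of recombinant human VEGFR1 kinase with substrate, measured 1 h after dosing; fluorescence with electrophoretic mobility-shift separation of substrate and product, referenced to DMSO; primary screen at 25 uM in duplicate, actives then run in concentration series.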
# [11] = molecular target: human Vascular Endothelial Growth Factor Receptor 3 (VEGFR3), FLT4 (gene 2324) (UniProt P35916); experiment: NVS_ENZ_hVEGFR3: NovaScreen (NVS) Enzymatic Assay for human Vascular Endothelial Growth Factor Receptor 3 (VEGFR3) (AID 2283229)
# Procedure, shortened: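 Cell-free recombinant VEGFR3 kinase reaction with fluorescent substrate, read 1 h after dosing by electrophoretic mobility shift separation of substrate and product. Single-concentration duplicate screen at 25 uM, then concentration-response up to 50 uM; loss of activity versus DMSO.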
# [12] = molecular target: human Vascular Endothelial Growth Factor Receptor 2 (VEGFR2), KDR (gene 3791) (UniProt P35968); experiment: NVS_ENZ_hVEGFR2: NovaScreen (NVS) Enzymatic Assay for human Vascular Endothelial Growth Factor Receptor 2 (VEGFR2) (AID 2283230)
# human Vascular Endothelial Growth Factor Receptor 2 (VEGFR2), KDR (gene 3791), sequence (P35968 whole entry, looked up): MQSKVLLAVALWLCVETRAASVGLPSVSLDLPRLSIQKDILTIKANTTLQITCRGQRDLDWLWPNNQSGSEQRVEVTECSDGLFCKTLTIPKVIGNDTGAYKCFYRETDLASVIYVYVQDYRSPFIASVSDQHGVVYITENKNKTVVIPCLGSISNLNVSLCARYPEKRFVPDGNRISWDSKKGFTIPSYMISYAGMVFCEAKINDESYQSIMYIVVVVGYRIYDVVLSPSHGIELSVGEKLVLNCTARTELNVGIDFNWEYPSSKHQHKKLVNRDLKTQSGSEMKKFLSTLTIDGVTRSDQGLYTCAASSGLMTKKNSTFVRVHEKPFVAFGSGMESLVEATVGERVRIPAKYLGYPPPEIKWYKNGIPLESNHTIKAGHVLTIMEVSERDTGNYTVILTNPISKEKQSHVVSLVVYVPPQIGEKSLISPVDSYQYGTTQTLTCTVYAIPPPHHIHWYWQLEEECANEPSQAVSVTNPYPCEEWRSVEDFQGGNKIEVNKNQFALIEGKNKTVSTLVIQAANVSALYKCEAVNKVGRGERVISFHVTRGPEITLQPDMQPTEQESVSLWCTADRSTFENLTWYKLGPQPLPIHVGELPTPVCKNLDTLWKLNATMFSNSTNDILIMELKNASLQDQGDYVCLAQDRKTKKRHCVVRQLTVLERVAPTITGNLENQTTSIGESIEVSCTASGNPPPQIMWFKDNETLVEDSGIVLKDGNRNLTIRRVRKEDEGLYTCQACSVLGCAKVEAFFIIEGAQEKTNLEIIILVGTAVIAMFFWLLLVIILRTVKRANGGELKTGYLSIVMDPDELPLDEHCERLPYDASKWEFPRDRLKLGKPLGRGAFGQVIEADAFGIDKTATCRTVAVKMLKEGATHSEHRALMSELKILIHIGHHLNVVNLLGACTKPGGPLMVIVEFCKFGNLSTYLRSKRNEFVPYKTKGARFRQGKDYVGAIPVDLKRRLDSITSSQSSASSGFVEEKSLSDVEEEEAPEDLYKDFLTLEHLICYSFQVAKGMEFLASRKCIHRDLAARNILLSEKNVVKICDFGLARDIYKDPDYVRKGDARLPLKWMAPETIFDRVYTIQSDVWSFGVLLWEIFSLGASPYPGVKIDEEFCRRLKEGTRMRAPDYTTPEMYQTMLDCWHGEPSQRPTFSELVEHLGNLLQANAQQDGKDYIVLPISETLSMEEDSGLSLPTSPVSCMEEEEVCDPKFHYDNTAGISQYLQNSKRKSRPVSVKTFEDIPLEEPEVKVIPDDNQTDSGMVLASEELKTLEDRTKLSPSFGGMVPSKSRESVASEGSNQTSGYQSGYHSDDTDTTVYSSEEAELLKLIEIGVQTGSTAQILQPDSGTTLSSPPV
# Procedure, shortened: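 Cell-free recombinant VEGFR2 kinase, fluorescent substrate with electrophoretic mobility-shift separation; read 1 h after dosing. Screened at 25 uM in duplicate, hits to concentration-response up to 50 uM; loss-of-signal versus DMSO.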
# [13] = molecular target: rat Monoamine Oxidase, MAO-B, Central (MAOBC), Maob (gene 25750) (UniProt P19643); experiment: NVS_ENZ_rMAOBC: NovaScreen (NVS) Enzymatic Assay for rat Monoamine Oxidase, MAO-B, Central (MAOBC) (AID 2283238)
# Procedure, shortened: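 Compounds were first tested in duplicate at 25 uM against MAO-B from rat brain tissue; those passing the inhibition threshold were retested in concentration series up to 50 uM. Radiodetection by scintillation counting at 1.17 h, analysed against DMSO baseline.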
# [14] = system: rat Monoamine Oxidase, MAO-A, Peripheral (MAOAP), gene 29253; experiment: NVS_ENZ_rMAOAP: NovaScreen (NVS) Enzymatic Assay for rat Monoamine Oxidase, MAO-A, Peripheral (MAOAP) (AID 2283237)
# Procedure, shortened: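 Rat liver mitochondrial membranes served as the MAO-A source, with enzyme activity measured by radiometric scintillation counting 1.17 hours after dosing. Loss of signal was fitted against DMSO; primary screen used 25 uM in duplicate, follow-up used concentration series.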
# [15] = molecular target: rat Catechol-O-Methyl Transferase (COMT), Comt (gene 24267) (UniProt P22734); experiment: NVS_ENZ_rCOMT: NovaScreen (NVS) Enzymatic Assay for rat Catechol-O-Methyl Transferase (COMT) (AID 2283235)
# Procedure, shortened: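 Cell-free enzyme activity with protein extracted from rat dorsal striatum, measured by HPLC with absorbance detection. Compounds screened at 25 uM in duplicate; actives then run in concentration-response up to 50 uM, loss of signal versus DMSO.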
smiles,measurement,setting,value
O=[N+]([O-])/N=C1\NCCN1Cc1ccc(Cl)nc1,AC50,[1],11.4 µM (active)
CCCN(CCOc1c(Cl)cc(Cl)cc1Cl)C(=O)n1ccnc1,AC50,[2],10.8 µM (active)
same,outcome,[3],inactive
same,outcome,[1],inactive
same,outcome,[4],inactive
O=[N+]([O-])c1c(Cl)c(Cl)c(Cl)c(Cl)c1Cl,outcome,[1],inactive
CCCN(CCC)c1c([N+](=O)[O-])cc(C(F)(F)F)cc1[N+](=O)[O-],outcome,[5],inactive
same,AC50,[6],12.8 µM (active)
CC(C)(C)C(O)/C(=C\c1ccc(Cl)cc1Cl)n1cncn1 (stereo not given),outcome,[7],inactive
CNC(=O)/C=C(\C)OP(=O)(OC)OC,outcome,[8],inactive
CNC(=O)Oc1ccccc1OC(C)C,AC50,[9],5.05 µM (active)
same,outcome,[4],inactive
COc1cc(OC)nc(NC(=O)NS(=O)(=O)c2cc(NC=O)ccc2C(=O)N(C)C)n1,outcome,[4],inactive
O=S(=O)(O)C(F)(F)C(F)(F)C(F)(F)C(F)(F)C(F)(F)C(F)(F)C(F)(F)C(F)(F)F,AC50,[8],33.2 µM (active) and 24.5 µM (active)
same,AC50,[2],6.66 µM (active)
same,AC50,[7],36.5 µM (active) and 28.4 µM (active)
same,AC50,[10],11.9 µM (active) and 11.4 µM (active) and 8.57 µM (active)
same,AC50,[11],7.45 µM (active) and 9.17 µM (active)
same,AC50,[12],27.2 µM (active) and 43.1 µM (active)
same,AC50,[5],9.06 µM (active)
same,outcome,[6],inactive
CC1(c2ccc(Oc3ccccc3)cc2)OC(=O)N(Nc2ccccc2)C1=O (stereo not given),outcome,[6],inactive
O=C(O)C(F)(F)C(F)(F)C(F)(F)C(F)(F)C(F)(F)C(F)(F)C(F)(F)F,outcome,[6],inactive
CC(C)N(C(=O)COc1nnc(C(F)(F)F)s1)c1ccc(F)cc1,AC50,[9],14.2 µM (active)
O=C1c2ccccc2C(=O)N1SC(Cl)(Cl)Cl,AC50,[4],2.25 µM (active)
CC(C)(C)C(O)C(Oc1ccc(Cl)cc1)n1cncn1 (stereo not given),outcome,[11],inactive
same,outcome,[12],inactive
same,outcome,[6],inactive
COP(=S)(OC)Oc1ccc(SC)c(C)c1,outcome,[11],inactive
[2H]C1([2H])[n+]2ccccc2-c2cccc[n+]2C1([2H])[2H],outcome,[4],inactive
COP(=S)(OC)Oc1ccc([N+](=O)[O-])cc1,outcome,[9],inactive
same,outcome,[13],inactive
CNC(=O)Oc1cccc(N=CN(C)C)c1,AC50,[1],0.67 µM (active)
same,AC50,[9],12 µM (active)
same,outcome,[14],inactive
O=C(O)COc1ccc(Cl)cc1Cl,outcome,[15],inactive
C#CCN1C(=O)COc2cc(F)c(N3C(=O)C4=C(CCCC4)C3=O)cc21,outcome,[5],inactive
same,AC50,[13],25 µM (active)
same,AC50,[6],1.11 µM (active)
Cc1cc(C)nc(NC(=O)NS(=O)(=O)c2ccccc2C(=O)OC2COC2)n1,AC50,[4],2.58 µM (active)
